Results published in PubChem BioAssay (EPA / NIEHS).
Records with an inconclusive call do not appear. Active and inactive are the calls of the source. How the source made its calls: active means hit-call score of the fitted dose curve at least 0.9, where 1 is the maximum; inconclusive means response in the unintended direction; inactive means score below 0.9.

How the values were obtained:
[1] = biological target: human Peroxisome Proliferator-activated Receptor alpha (PPARa), PPARA (gene 5465) (UniProt Q07869); assay: ATG_PPARa_TRANS: Attagene TRANS-FACTORIAL HepG2 Assay for human Peroxisome Proliferator-activated Receptor alpha (PPARa) (AID 2283001);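 on AC50: potency for gain of reporter signal over DMSO so agonist or activator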
Sequence of human Peroxisome Proliferator-activated Receptor alpha (PPARa), PPARA (gene 5465) (Q07869 whole entry, looked up): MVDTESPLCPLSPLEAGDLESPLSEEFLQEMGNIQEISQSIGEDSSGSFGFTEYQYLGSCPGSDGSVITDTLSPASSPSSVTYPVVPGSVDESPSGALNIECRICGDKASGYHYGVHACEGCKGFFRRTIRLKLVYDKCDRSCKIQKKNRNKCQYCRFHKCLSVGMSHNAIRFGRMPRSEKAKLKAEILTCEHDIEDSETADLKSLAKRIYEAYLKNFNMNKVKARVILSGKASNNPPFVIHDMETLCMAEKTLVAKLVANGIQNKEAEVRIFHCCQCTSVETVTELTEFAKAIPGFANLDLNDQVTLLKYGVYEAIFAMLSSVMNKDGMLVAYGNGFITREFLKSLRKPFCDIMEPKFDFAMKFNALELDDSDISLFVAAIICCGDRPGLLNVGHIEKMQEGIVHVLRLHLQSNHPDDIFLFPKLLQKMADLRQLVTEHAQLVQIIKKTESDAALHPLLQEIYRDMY
Outline: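 Cells (HepG2) are transfected with multiple reporter transcription units, exposed to chemical for 24 h, then total RNA is reverse-transcribed and amplified. Labelled products are quantified by capillary electrophoresis; induction is referenced to DMSO.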

[2] = biological target: Peroxisome proliferator-activated receptor gamma (Homo sapiens) (UniProt P37231); assay: ATG_PPARg_TRANS: Attagene TRANS-FACTORIAL HepG2 Assay for human Peroxisome Proliferator-activated Receptor-gamma (PPARg) (AID 2283007)
Sequence of Peroxisome proliferator-activated receptor gamma (Homo sapiens) (P37231 whole entry, looked up, the tested form may be a part): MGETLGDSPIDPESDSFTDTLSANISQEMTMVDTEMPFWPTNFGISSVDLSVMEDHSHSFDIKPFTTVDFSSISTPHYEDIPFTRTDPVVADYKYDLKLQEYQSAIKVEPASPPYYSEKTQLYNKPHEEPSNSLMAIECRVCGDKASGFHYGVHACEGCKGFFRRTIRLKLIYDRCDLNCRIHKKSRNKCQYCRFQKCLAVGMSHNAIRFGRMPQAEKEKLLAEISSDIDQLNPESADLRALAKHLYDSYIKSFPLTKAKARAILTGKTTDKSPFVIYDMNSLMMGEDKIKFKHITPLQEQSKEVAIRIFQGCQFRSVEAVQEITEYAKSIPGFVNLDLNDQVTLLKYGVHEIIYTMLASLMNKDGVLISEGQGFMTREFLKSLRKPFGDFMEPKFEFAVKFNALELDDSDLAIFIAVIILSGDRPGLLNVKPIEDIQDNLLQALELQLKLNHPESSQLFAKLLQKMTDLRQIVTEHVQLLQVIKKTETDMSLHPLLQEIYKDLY
Outline: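 HepG2 cells are transiently transfected with GAL4-UAS reporter units driven by chimeric NR-Gal4 fusions and dosed for 24 h. Reporter mRNA is quantified by RT-PCR, 6-FAM labelling, HpaI digestion and capillary electrophoresis. Induction is scored against DMSO.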

[3] = biological target: Nuclear receptor subfamily 1 group I member 2 (Homo sapiens) (UniProt O75469); assay: ATG_PXR_TRANS: Attagene TRANS-FACTORIAL HepG2 Assay for human Pregnane X Receptor (PXR) (AID 2283008)
Sequence of Nuclear receptor subfamily 1 group I member 2 (Homo sapiens) (O75469 whole entry, looked up, the tested form may be a part): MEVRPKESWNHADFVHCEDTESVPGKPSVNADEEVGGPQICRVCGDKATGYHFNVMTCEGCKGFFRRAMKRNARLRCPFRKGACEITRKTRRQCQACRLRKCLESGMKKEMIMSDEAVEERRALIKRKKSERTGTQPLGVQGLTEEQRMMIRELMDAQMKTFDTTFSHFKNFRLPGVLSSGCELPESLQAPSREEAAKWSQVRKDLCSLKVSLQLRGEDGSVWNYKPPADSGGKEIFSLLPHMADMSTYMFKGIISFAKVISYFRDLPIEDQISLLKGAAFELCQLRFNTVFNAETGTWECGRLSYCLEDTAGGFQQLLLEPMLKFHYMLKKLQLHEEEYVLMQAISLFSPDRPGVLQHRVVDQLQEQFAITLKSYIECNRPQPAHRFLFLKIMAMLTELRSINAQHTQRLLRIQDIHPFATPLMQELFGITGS
Outline: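 HepG2 transfected (FuGene 6) with GAL4-UAS reporter units + PXR-Gal4 chimera; dosed 24 h. Total RNA → oligo(dT) RT → PCR → 6-FAM primer extension → HpaI cut → CE. Gain-of-signal vs DMSO.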

[4] = biological target: Retinoic acid receptor alpha (Homo sapiens) (UniProt P10276); assay: ATG_RARa_TRANS: Attagene TRANS-FACTORIAL HepG2 Assay for human Retinoic Acid Receptor alpha (RARa) (AID 2283005)
Sequence of Retinoic acid receptor alpha (Homo sapiens) (P10276 whole entry, looked up, the tested form may be a part): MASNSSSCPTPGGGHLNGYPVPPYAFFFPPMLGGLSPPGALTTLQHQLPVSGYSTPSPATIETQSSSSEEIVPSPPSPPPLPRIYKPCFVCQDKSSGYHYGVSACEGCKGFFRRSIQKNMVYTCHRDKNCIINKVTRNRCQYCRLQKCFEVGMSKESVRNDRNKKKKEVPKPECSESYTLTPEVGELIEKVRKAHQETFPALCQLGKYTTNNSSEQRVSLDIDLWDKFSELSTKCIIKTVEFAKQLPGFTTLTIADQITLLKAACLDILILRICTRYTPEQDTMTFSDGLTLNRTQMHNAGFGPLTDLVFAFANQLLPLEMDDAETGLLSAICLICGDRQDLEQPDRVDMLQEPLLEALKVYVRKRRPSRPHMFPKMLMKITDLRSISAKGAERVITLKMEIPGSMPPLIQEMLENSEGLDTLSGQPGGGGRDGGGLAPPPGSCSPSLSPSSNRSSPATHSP
Outline: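 HepG2 cells transiently transfected with multiple reporter units expressing chimeric RARα-GAL4 fusion, with GAL4-UAS-driven reporters. After 24 h compound exposure, reporter mRNA induction quantified by RT-PCR and capillary electrophoresis with fluorescent labeling; gain-of-signal fitted relative to DMSO control.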

[5] = biological target: human Retinoic Acid Receptor gamma (RARg), RARG (gene 5916) (UniProt P13631); assay: ATG_RARg_TRANS: Attagene TRANS-FACTORIAL HepG2 Assay for human Retinoic Acid Receptor gamma (RARg) (AID 2283009)
Sequence of human Retinoic Acid Receptor gamma (RARg), RARG (gene 5916) (P13631 whole entry, looked up, the tested form may be a part): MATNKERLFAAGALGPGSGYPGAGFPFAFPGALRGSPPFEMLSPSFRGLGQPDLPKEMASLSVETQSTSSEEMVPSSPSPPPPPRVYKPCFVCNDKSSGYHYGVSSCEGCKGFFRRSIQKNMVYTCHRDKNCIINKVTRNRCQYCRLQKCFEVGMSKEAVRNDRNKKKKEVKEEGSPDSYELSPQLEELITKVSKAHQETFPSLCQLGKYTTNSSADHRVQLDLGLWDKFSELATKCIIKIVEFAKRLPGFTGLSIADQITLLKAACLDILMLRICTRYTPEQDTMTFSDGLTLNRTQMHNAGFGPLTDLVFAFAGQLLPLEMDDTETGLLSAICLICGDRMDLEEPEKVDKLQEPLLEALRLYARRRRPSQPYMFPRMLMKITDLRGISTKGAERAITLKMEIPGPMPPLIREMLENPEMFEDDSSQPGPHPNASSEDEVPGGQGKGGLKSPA
Outline: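 Transactivation of exogenous RARg-Gal4 fusion measured as reporter transcript induction after 24 h in transfected HepG2 cells. RNA reverse-transcribed, amplified, fluorescently labeled and resolved by capillary electrophoresis; increase relative to DMSO.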

[6] = biological target: human Retinoic Acid Receptor beta (RARb), RARB (gene 5915) (UniProt P10826); assay: ATG_RARb_TRANS: Attagene TRANS-FACTORIAL HepG2 Assay for human Retinoic Acid Receptor beta (AID 2283004)
Sequence of human Retinoic Acid Receptor beta (RARb), RARB (gene 5915) (P10826 whole entry, looked up, the tested form may be a part): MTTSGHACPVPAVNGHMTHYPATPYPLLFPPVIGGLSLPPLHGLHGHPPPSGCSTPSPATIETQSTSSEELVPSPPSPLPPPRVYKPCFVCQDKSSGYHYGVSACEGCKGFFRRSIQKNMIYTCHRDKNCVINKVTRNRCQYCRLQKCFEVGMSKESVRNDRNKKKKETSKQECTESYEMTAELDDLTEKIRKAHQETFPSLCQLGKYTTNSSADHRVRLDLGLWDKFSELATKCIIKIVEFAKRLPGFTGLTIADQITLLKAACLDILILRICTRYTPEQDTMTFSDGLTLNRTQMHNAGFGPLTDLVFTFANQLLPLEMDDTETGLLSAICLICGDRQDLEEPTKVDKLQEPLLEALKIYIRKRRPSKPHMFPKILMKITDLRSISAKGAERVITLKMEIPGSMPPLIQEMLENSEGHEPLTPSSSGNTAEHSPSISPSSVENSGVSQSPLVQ
Outline: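 HepG2 cells transiently transfected with multiplexed GAL4-UAS reporter units expressing chimeric NR–Gal4 fusions; 24 h compound exposure. Reporter mRNA quantified by RT-PCR, 6-FAM labelling, HpaI digestion and capillary electrophoresis; gain-of-signal fitted against DMSO baseline.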

[7] = biological target: human RAR-related Orphan Receptor beta (RORb), RORB (gene 6096) (UniProt Q92753); assay: ATG_RORb_TRANS: Attagene TRANS-FACTORIAL HepG2 Assay for human RAR-related Orphan Receptor beta (RORb) (AID 2283010)
Sequence of human RAR-related Orphan Receptor beta (RORb), RORB (gene 6096) (Q92753 whole entry, looked up, the tested form may be a part): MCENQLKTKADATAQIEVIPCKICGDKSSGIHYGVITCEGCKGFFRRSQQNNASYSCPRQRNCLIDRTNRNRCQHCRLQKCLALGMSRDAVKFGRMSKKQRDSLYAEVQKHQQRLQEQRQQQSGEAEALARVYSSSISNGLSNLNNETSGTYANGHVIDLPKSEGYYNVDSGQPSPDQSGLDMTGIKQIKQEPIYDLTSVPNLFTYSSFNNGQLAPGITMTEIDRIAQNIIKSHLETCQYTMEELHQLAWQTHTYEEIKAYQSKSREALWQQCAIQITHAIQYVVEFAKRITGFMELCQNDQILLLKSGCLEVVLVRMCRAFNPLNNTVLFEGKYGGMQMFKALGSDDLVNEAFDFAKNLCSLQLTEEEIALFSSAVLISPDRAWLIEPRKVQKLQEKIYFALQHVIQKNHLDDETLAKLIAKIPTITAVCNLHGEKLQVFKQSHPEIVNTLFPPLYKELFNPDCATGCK
Outline: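 Read-out is reporter mRNA induction, quantified by RT-PCR with fluorescent capillary electrophoresis, 24 h post-dose in transiently transfected HepG2 expressing exogenous NR-Gal4 chimera. Activity fitted upward versus DMSO.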

[8] = biological target: human Peroxisome Proliferator-activated Receptor delta (PPARd), PPARD (gene 5467) (UniProt Q03181); assay: ATG_PPARd_TRANS: Attagene TRANS-FACTORIAL HepG2 Assay for human Peroxisome Proliferator-activated Receptor delta (PPARd) (AID 2283002)
Sequence of human Peroxisome Proliferator-activated Receptor delta (PPARd), PPARD (gene 5467) (Q03181 whole entry, looked up, the tested form may be a part): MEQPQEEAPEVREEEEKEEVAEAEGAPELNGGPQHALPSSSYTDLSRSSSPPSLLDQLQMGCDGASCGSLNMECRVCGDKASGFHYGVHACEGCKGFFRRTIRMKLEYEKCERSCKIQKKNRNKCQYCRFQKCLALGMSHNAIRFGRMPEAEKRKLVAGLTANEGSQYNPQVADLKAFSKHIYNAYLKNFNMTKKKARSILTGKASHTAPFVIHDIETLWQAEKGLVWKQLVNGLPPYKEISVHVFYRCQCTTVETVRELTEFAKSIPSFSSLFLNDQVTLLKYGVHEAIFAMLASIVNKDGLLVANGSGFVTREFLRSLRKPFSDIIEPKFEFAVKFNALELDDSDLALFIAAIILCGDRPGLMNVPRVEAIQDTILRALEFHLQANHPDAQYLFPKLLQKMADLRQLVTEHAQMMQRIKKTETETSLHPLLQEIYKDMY
Outline: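 HepG2 cells transiently transfected with multiplexed GAL4-UAS reporter units and exogenous chimeric NR-Gal4 proteins; 24 h compound exposure. Reporter mRNA measured by RT-PCR, 6-FAM labelling, HpaI digestion and capillary electrophoresis; gain of signal versus DMSO.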

SMILES: O=C(O)c1cc(Cl)cc([N+](=O)[O-])c1Cl
- outcome [1]: inactive
- outcome [2]: inactive
- outcome [3]: inactive

SMILES: OCCN(CCO)c1ccccc1
- outcome [1]: inactive
- outcome [4]: inactive
- outcome [2]: inactive
- outcome [3]: inactive

SMILES: NC(=O)NNC(N)=O
- outcome [1]: inactive
- outcome [4]: inactive
- outcome [3]: inactive
- outcome [5]: inactive

SMILES: CC(C)=CC1CC(C)CCO1 (configuration not stated)
- outcome [1]: inactive
- outcome [4]: inactive

SMILES: CCc1nccnc1C
- outcome [1]: inactive
- outcome [6]: inactive
- outcome [2]: inactive
- outcome [3]: inactive
- outcome [7]: inactive

SMILES: O=C1CCCC(=O)O1
- outcome [1]: inactive
- outcome [6]: inactive
- outcome [3]: inactive
- outcome [7]: inactive

SMILES: CCCCC/C=C\CCC=O
- outcome [1]: inactive
- AC50 [2]: 53.6 µM (active)
- outcome [3]: inactive

SMILES: CC(=O)Oc1ccc(C)cc1
- outcome [1]: inactive
- outcome [6]: inactive
- outcome [5]: inactive
- outcome [7]: inactive

SMILES: CC(=O)NS(=O)(=O)c1ccc(N)cc1
- outcome [1]: inactive
- outcome [4]: inactive
- outcome [3]: inactive
- outcome [5]: inactive

SMILES: COc1ccc(-c2coc3cc(O)ccc3c2=O)cc1
- outcome [1]: inactive
- outcome [2]: inactive
- outcome [3]: inactive

SMILES: O=C1C=CC(=O)O1
- outcome [1]: inactive
- outcome [4]: inactive
- outcome [7]: inactive

SMILES: Nc1cccc(C(F)(F)F)c1
- outcome [1]: inactive
- outcome [6]: inactive
- outcome [2]: inactive
- outcome [3]: inactive

SMILES: CCC(CO)CO
- outcome [1]: inactive
- outcome [6]: inactive
- outcome [3]: inactive
- outcome [7]: inactive

SMILES: C=CC(=O)OCCC(=O)O
- outcome [1]: inactive
- outcome [2]: inactive
- outcome [3]: inactive

SMILES: C=C(C)C(=O)OCCOc1ccccc1
- outcome [1]: inactive
- AC50 [2]: 28.5 µM (active)
- outcome [3]: inactive

SMILES: Cc1cccc(C(=O)O)c1
- outcome [1]: inactive
- outcome [4]: inactive
- outcome [2]: inactive
- outcome [3]: inactive
- outcome [5]: inactive

SMILES: CCCc1ccc(OC)cc1
- outcome [1]: inactive
- outcome [6]: inactive
- outcome [2]: inactive
- outcome [3]: inactive
- outcome [7]: inactive

SMILES: O=S(=O)(O)c1ccccc1C=Cc1ccc(-c2ccc(C=Cc3ccccc3S(=O)(=O)O)cc2)cc1
- outcome [1]: inactive
- outcome [4]: inactive
- outcome [2]: inactive

SMILES: CC(C)C1=CC2=CC[C@@H]3[C@](C)(CCC[C@@]3(C)C(=O)O)[C@H]2CC1
- outcome [1]: inactive
- outcome [6]: inactive
- outcome [7]: inactive

SMILES: O=C1c2cccc(O)c2C(=O)c2c(O)cc(CO)cc21
- outcome [1]: inactive
- outcome [6]: inactive
- AC50 [2]: 50.3 µM (active)
- AC50 [3]: 5.78 µM (active)
- outcome [5]: inactive

SMILES: [Cl][Bi]([Cl])([c]1ccccc1)([c]1ccccc1)[c]1ccccc1
- AC50 [1]: 5.11 µM (active)
- AC50 [2]: 1.17 µM (active)
- outcome [3]: inactive

SMILES: CC(C)(C)c1ccc(OC(=O)c2ccccc2O)cc1
- outcome [1]: inactive
- outcome [2]: inactive
- outcome [3]: inactive

SMILES: CC(C)(C)C(=O)C=Cc1ccc(Cl)cc1
- AC50 [1]: 24.7 µM (active)
- AC50 [2]: 26.6 µM (active)
- AC50 [3]: 26.2 µM (active)

SMILES: O=C1C(N(CO)C(=O)NCO)N(CO)C(=O)N1CO (configuration not stated)
- outcome [1]: inactive
- outcome [6]: inactive
- outcome [2]: inactive
- outcome [5]: inactive
- outcome [7]: inactive

SMILES: Cc1ccc(C(C)(C)C)cc1
- outcome [1]: inactive
- outcome [6]: inactive
- outcome [3]: inactive

SMILES: CC(C)(Oc1ccc(C2CC2(Cl)Cl)cc1)C(=O)O (configuration not stated)
- AC50 [1]: 0.975 µM (active)
- outcome [4]: inactive
- outcome [3]: inactive
- outcome [5]: inactive

SMILES: CCCCCCC1(C)CCC(=O)O1 (configuration not stated)
- outcome [1]: inactive
- outcome [2]: inactive
- AC50 [3]: 33.2 µM (active)

SMILES: O=C(O)c1cc2ccccc2nc1C(=O)O
- outcome [1]: inactive
- outcome [2]: inactive
- outcome [3]: inactive

SMILES: Cc1cc(O)c(Cl)c(C)c1Cl
- outcome [1]: inactive
- AC50 [2]: 21.9 µM (active)

SMILES: COC(F)(F)C(F)(C(F)(F)F)C(F)(F)F
- outcome [1]: inactive
- outcome [6]: inactive
- outcome [7]: inactive

SMILES: COc1c2ccoc2cc2oc(=O)ccc12
- outcome [1]: inactive
- outcome [2]: inactive
- AC50 [3]: 36.6 µM (active)

SMILES: Cc1ccc(N/N=c2\c(=O)cc/c(=N/Nc3ccc(S(=O)(=O)O)cc3)c2=O)c(C)c1
- outcome [1]: inactive
- outcome [2]: inactive
- outcome [3]: inactive

SMILES: CCCCCCCCC(=O)OCC
- outcome [1]: inactive
- outcome [6]: inactive
- outcome [4]: inactive
- outcome [3]: inactive
- outcome [5]: inactive

SMILES: O=[N+]([O-])C1(Br)COCOC1
- outcome [1]: inactive
- outcome [6]: inactive
- outcome [2]: inactive

SMILES: CC1=NC(C)OC1C (configuration not stated)
- outcome [1]: inactive
- outcome [6]: inactive
- outcome [4]: inactive
- AC50 [3]: 19.8 µM (active)

SMILES: CCOC(=O)c1ccc(N(C)C)cc1
- outcome [1]: inactive
- outcome [2]: inactive

SMILES: O=C1CCCCCN1SSN1CCCCCC1=O
- outcome [1]: inactive
- outcome [2]: inactive

SMILES: CCCCOCCOC(=O)COc1nc(Cl)c(Cl)cc1Cl
- outcome [1]: inactive
- outcome [4]: inactive
- AC50 [2]: 60.1 µM (active)
- outcome [3]: inactive

SMILES: CCCCCCOc1cc(C)c(O)c(C)c1C
- outcome [8]: inactive
- outcome [6]: inactive
- outcome [3]: inactive
- outcome [5]: inactive

SMILES: c1cc(C(c2ccc(OCC3CO3)cc2)C(c2ccc(OCC3CO3)cc2)c2ccc(OCC3CO3)cc2)ccc1OCC1CO1 (configuration not stated)
- outcome [8]: inactive
- outcome [2]: inactive
- outcome [3]: inactive

SMILES: O=CC1CC1
- outcome [8]: inactive
- outcome [4]: inactive
- outcome [5]: inactive

SMILES: CCCNC(=O)NS(=O)(=O)c1ccc(Cl)cc1
- outcome [8]: inactive
- outcome [6]: inactive
- outcome [2]: inactive
- outcome [3]: inactive
- outcome [5]: inactive

SMILES: O=c1c2ccccc2nnn1CCl
- outcome [8]: inactive
- outcome [2]: inactive
- AC50 [3]: 5.33 µM (active)

SMILES: CCC(=O)Oc1ccc(/C(CC)=C(\CC)c2ccc(OC(=O)CC)cc2)cc1
- outcome [8]: inactive
- AC50 [2]: 18.5 µM (active)
- AC50 [3]: 4.5 µM (active)

SMILES: CC(C)(C)C(=O)CCc1ccc(Cl)cc1
- outcome [8]: inactive
- outcome [2]: inactive
- outcome [3]: inactive
- outcome [5]: inactive
